IL1B secr inh – inflammasome signaling inhibition, IL-1 beta readout. hit rate 4.7% among 360,000. THP-1 LPS/ATP IL-1B secretion, AlphaLISA, 16 h; active compounds read low. activity change, % at 57.5 µM; in the data active means activity change below about -50%; inconclusive means mostly about -30% to -49%
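Secreted IL-1B measured by AlphaLISA bead assay after 16 h compound exposure of THP-1 cells; compounds (final up to 57.5 uM) added 1 h before LPS (250 ng/mL) and ATP (1.25 mM) stimulation; lower signal means less secretion.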
12-LOX inh – blocks human arachidonate 12S-lipoxygenase. hit rate 1.1% among 580,000. P18054. Potency, µM (titrated, usually from 108 µM), usual class: inhibitors. purified 12hLO, xylenol orange hydroperoxide absorbance. AID 1671190
Target sequence (P18054 whole entry, looked up): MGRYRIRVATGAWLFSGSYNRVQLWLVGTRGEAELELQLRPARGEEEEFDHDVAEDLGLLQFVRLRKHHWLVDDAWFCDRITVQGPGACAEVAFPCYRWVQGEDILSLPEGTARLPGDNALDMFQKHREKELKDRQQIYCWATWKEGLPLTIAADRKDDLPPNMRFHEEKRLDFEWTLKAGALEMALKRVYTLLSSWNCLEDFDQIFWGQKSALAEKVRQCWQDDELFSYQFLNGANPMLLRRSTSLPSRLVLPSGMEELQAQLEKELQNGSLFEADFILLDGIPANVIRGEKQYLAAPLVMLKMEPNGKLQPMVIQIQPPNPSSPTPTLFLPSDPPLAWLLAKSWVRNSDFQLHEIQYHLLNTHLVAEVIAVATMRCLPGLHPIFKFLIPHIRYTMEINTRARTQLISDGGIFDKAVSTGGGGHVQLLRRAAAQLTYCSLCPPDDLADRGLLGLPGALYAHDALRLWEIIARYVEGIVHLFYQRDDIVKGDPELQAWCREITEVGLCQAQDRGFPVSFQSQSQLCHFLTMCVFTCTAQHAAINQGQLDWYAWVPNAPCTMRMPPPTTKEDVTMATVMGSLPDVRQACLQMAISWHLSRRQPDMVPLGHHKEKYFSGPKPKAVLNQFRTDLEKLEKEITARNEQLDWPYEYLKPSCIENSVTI
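Purified human 12hLO (150 nM final) in 25 mM Hepes, 0.01% Triton X-100, pH 7.0 was preincubated 15 min at room temperature with compound. Then 40 uM arachidonic acid was added, 30 min. Hydroperoxide was read by Fe-XO absorbance ratio 573/405 nm.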
DT40 TDP1 no CPT – qHTS for Inhibitors of human tyrosyl-DNA phosphodiesterase 1 (TDP1): qHTS in cells in absence of CPT. DT40 Tdp1-/- hTDP1 cells, no CPT, ATP luminescence, 48 h. Potency, µM (highest dose often 46.2 µM), hits mostly inhibitors. hit rate 15% among 420,000. AID 686978, 2013; further: nearly all actives have a fitted effect of over 55% in size
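DT40 Tdp1-/-;hTDP1 cells, no CPT (DMSO vehicle only), 400 cells/well; compounds pin-transferred; ≥48 hr, 37 °C; CellTiter-Glo 30 min RT dark, luminescence read.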
DT40 TDP1 CPT – growth inhibition of DT40 Tdp1-/-;hTDP1 cells with camptothecin (screen for TDP1 inhibitors) | chicken DT40 Tdp1-/-;hTDP1 cells + 20 nM CPT, ATP luminescence, 48 h | Potency, µM (top dose mostly 46.2 µM), hits mostly inhibitors | hit rate 12% among 420,000 | AID 686979; further: nearly all actives have a fitted effect of over 55% in size
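Cell growth measured by CellTiter-Glo luminescence after a minimum 48 h, 37 C compound exposure with 20 nM CPT in Tdp1-knockout DT40 cells stably expressing hTDP1, seeded 400/well; qHTS titration format.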
HT1080 IDH1KD tx – kills HT-1080 cells with IDH1 knockdown. HT-1080 IDH1 knockdown viability, ATP luminescence, 48 h. Potency, µM (titrated, usually from 46.1 µM), most hits filed as cytotoxic. hit rate 2% among 360,000
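IDH1KD HT-1080 cells, 750/well, RPMI + 5% FBS; compound pinned after 2 h settling; 48 h, 37 °C; CellTiter-Glo luminescence; % activity normalised to DMSO and no-cell wells; curves fitted, classed by r2 and efficacy.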
HT1080-NT tox – kills 2HG-producing HT-1080-NT fibrosarcoma cells | HT-1080-NT fibrosarcoma viability, CellTiter-Glo ATP luminescence, 48 h | Potency, µM (doses to about 46.1 µM), hits mostly cytotoxic | hit rate 1.6% among 360,000 | AID 686970;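 further: NT is the 2HG producing partner of a matched IDH1 knockdown line; nearly all actives have a fitted effect of over 55% in size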
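750 cells/well, RPMI + 5% FBS; 2 h settle, compound pin-transfer, 48 h at 37 degrees C. CellTiter-Glo 10 min RT, luminescence. Normalized to DMSO and media-only wells.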
Numbers stand for hits; ! = not confirmed by another sample. The entries come from a sample that favours hits as a whole. Unless noted, the call rests on the fitted dose curve; in most records, active means well fitted curve in the direction sought with a large enough effect; inconclusive means small, poorly fitted or top-dose-only effect, or another doubt; inactive means no such curve, though single readings can be large; an effect the other way counts as inactive or inconclusive.

For Cc1[nH]n2c(=O)c3c(nc2c1-c1ccccc1)CCC3 the results were IL1B secr inh inactive, 12-LOX inh inconclusive, DT40 TDP1 no CPT inactive, DT40 TDP1 CPT inactive, HT1080 IDH1KD tx inactive and HT1080-NT tox inactive.
For COC(=O)Cn1c(=NC(=O)c2cc(OC)cc(OC)c2)sc2cc(OC)ccc21 the results were IL1B secr inh inactive, 12-LOX inh inactive, DT40 TDP1 no CPT inconclusive, DT40 TDP1 CPT inconclusive, HT1080 IDH1KD tx inactive and HT1080-NT tox inactive.
For COc1ccc(-c2c(-c3cc(OC)cc(OC)c3)n(C)c3ccc(-c4ccc5c(c4)OCCO5)cc23)cc1 the results were IL1B secr inh inactive, 12-LOX inh inactive, DT40 TDP1 no CPT inconclusive, DT40 TDP1 CPT inactive, HT1080 IDH1KD tx inactive and HT1080-NT tox inactive.
For Cc1ccc(C)c(NC(=O)Cn2nnc(C(=O)NCc3cccs3)c2N)c1 the results were IL1B secr inh inactive, 12-LOX inh inactive, DT40 TDP1 no CPT inconclusive, DT40 TDP1 CPT inconclusive, HT1080 IDH1KD tx 23µM and HT1080-NT tox inconclusive.
`CC1=C[C@@H](CN(C)CCO)[C@H](C(C)C)C[C@H]1Cc1nnc(C)o1` gave 12-LOX inh inactive.
For C=C1c2ccccc2O[C@H](C(=O)OCC)[C@@H]1C1CCCCC1 the results were IL1B secr inh inactive, 12-LOX inh 20µM, DT40 TDP1 no CPT inconclusive, DT40 TDP1 CPT inconclusive, HT1080 IDH1KD tx inactive and HT1080-NT tox inactive.
`CN1C(=O)c2ccccc2Sc2ccc(NC(=O)Cc3c(F)cccc3Cl)cc21` gave 12-LOX inh inconclusive, DT40 TDP1 no CPT 7.3µM and DT40 TDP1 CPT 13µM.
`CCCc1cc(C(=O)N2CCCC2c2cccc(C)c2)no1` (configuration not stated) gave 12-LOX inh inactive.
Cc1[nH]c2ccccc2c1C(=O)C(=O)N1CC=C(c2ccccc2)CC1 was read as IL1B secr inh inactive, 12-LOX inh inactive, DT40 TDP1 no CPT 23µM, DT40 TDP1 CPT 15µM, HT1080 IDH1KD tx 21µM and HT1080-NT tox inconclusive.
For COc1cccc(C(=O)Cn2c(=N)n(C)c3ccccc32)c1 the results were IL1B secr inh inactive, 12-LOX inh inactive, DT40 TDP1 no CPT 21µM, DT40 TDP1 CPT 13µM, HT1080 IDH1KD tx inconclusive and HT1080-NT tox inconclusive.
Screening CCOC(=O)c1c(NC(=O)COc2ccccc2F)sc2c1CC(C)(C)NC2(C)C returned IL1B secr inh inactive, 12-LOX inh inactive, DT40 TDP1 no CPT 13µM, DT40 TDP1 CPT 9.2µM, HT1080 IDH1KD tx inactive and HT1080-NT tox inactive.
For CC(CCc1ccccc1)NC(=O)C1CCCCC1 (configuration not stated) the results were 12-LOX inh inactive.
`CC[C@](N)(CCC(=O)O)C(=O)O` gave 12-LOX inh 2.8µM!, DT40 TDP1 no CPT 19µM! and DT40 TDP1 CPT inactive.
`COc1ccc(NC(=O)CSc2nnc(-c3ccccc3C)n2N)cc1` gave IL1B secr inh inactive, 12-LOX inh inactive, DT40 TDP1 no CPT 21µM, DT40 TDP1 CPT 16µM, HT1080 IDH1KD tx inactive and HT1080-NT tox inactive.
`Cc1ccc2[nH]c(=O)c(CN(CCCN3CCOCC3)Cc3nnnn3C3CCCC3)cc2c1` gave IL1B secr inh inactive, 12-LOX inh inactive, DT40 TDP1 no CPT inactive, DT40 TDP1 CPT inconclusive, HT1080 IDH1KD tx inconclusive and HT1080-NT tox inactive.
Cc1nc(-c2ccccc2)sc1C(=O)NS(=O)(=O)c1ccc(CN2CCN(c3ccccc3)CC2)cc1 was read as IL1B secr inh inactive, 12-LOX inh 32µM, DT40 TDP1 no CPT inactive, DT40 TDP1 CPT inactive, HT1080 IDH1KD tx inactive and HT1080-NT tox inactive.
CC(=O)N(Cc1cccs1)Cc1cc2ccc(C)c(C)c2nc1Cl was read as IL1B secr inh inactive, 12-LOX inh inactive, DT40 TDP1 no CPT 21µM, DT40 TDP1 CPT 18µM, HT1080 IDH1KD tx inactive and HT1080-NT tox inactive.
Screening Cc1ccc(C)c(NC(=O)Cn2nnc(C(=O)NCc3ccco3)c2N)c1 returned IL1B secr inh inactive, 12-LOX inh inactive, DT40 TDP1 no CPT 1.2µM, DT40 TDP1 CPT 1.3µM, HT1080 IDH1KD tx inconclusive and HT1080-NT tox inconclusive.
`Cc1ccc(Cl)cc1NC(=O)C(=O)NCCc1sc(-c2ccc(F)cc2)nc1C` gave 12-LOX inh inactive, DT40 TDP1 no CPT inconclusive and DT40 TDP1 CPT inconclusive.
Cc1ccccc1N1C(=O)c2ccccc2N2C(=O)c3ccccc3C12 (configuration not stated) was read as IL1B secr inh inactive, 12-LOX inh inactive, DT40 TDP1 no CPT 16µM, DT40 TDP1 CPT 8.2µM, HT1080 IDH1KD tx inactive and HT1080-NT tox inactive.
`COc1cc(C(=O)NCC(c2cccnc2)N2CCc3ccccc3C2)cc(OC)c1OC` (configuration not stated) gave 12-LOX inh inactive, DT40 TDP1 no CPT inconclusive and DT40 TDP1 CPT inconclusive.
Cc1ccc(CNC(=O)C2(c3ccc(NC(=O)C4CC4)cc3)CCCCC2)o1 was read as 12-LOX inh inactive.
Screening O=C(c1ccco1)N1CCN(Cc2csc(-c3ccccc3Cl)n2)CC1 returned IL1B secr inh inactive, 12-LOX inh inconclusive, DT40 TDP1 no CPT 21µM, DT40 TDP1 CPT inconclusive, HT1080 IDH1KD tx inactive and HT1080-NT tox inactive.
Screening COc1ccc(N(CC(=O)NCc2ccc(C)cc2)S(=O)(=O)c2ccccc2[N+](=O)[O-])c(OC)c1 returned IL1B secr inh inconclusive, 12-LOX inh inactive, DT40 TDP1 no CPT 23µM, DT40 TDP1 CPT inconclusive, HT1080 IDH1KD tx inactive and HT1080-NT tox inactive.
CCCCc1c(-c2ccccc2OC)ncn1Cc1cccc(OC)c1 was read as 12-LOX inh inactive.
For CC(=O)Nc1ccccc1-c1nc2ccccc2n(C(C)C(=O)Nc2cccc(C)c2C)c1=O (configuration not stated) the results were 12-LOX inh inactive, DT40 TDP1 no CPT inconclusive and DT40 TDP1 CPT 21µM.
Screening CC1CCc2cc(F)ccc2N1C(=O)c1cc2nc(-c3ccco3)cc(C(F)(F)F)n2n1 (configuration not stated) returned IL1B secr inh inactive, 12-LOX inh inactive, DT40 TDP1 no CPT inconclusive, DT40 TDP1 CPT inconclusive, HT1080 IDH1KD tx inactive and HT1080-NT tox inactive.
`COc1ccc(Cl)cc1NC(=S)NCc1ccccn1` gave IL1B secr inh inactive, 12-LOX inh inactive, DT40 TDP1 no CPT inconclusive, DT40 TDP1 CPT inconclusive, HT1080 IDH1KD tx inactive and HT1080-NT tox inactive.
`OC(c1ccc(Cl)c(F)c1)c1ncc(-c2cccc(F)c2)[nH]1` (configuration not stated) gave IL1B secr inh inactive, 12-LOX inh inactive, DT40 TDP1 no CPT inconclusive, DT40 TDP1 CPT inconclusive, HT1080 IDH1KD tx inconclusive and HT1080-NT tox inconclusive.
`O=S1(=O)c2c(F)cccc2OC(COc2ccccc2)CN1CCc1ccc(F)cc1` (configuration not stated) gave IL1B secr inh inactive, 12-LOX inh inactive, DT40 TDP1 no CPT 16µM, DT40 TDP1 CPT inconclusive, HT1080 IDH1KD tx inactive and HT1080-NT tox inactive.
`COc1ccc(Cn2c(SCC(=O)Nc3ccc(OC)cc3)nc3ccccc32)cc1` gave 12-LOX inh inactive, DT40 TDP1 no CPT inconclusive and DT40 TDP1 CPT 26µM.

Screens from PubChem.
